Data published in PubChem BioAssay (Tox21).
A number with no mark means an inactive call. Records with an inconclusive call do not appear. Entries that show only a call come without a potency. The source made the active and inactive calls. Unless noted, the call rests on the fitted dose curve; in most records, active means well fitted curve in the direction sought with a large enough effect in the repeat runs; inconclusive means weak or mixed curves; inactive means flat fitted curve, though single readings scatter.

Assays:
[1] = qHTS assay to test for compound auto fluorescence at 535 nm (green) in HEK293 cells (AID 720680)
[2] = qHTS assay to test for compound auto fluorescence at 460 nm (blue) in HEK293 cell free culture (AID 720681)
How it was run: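 Test compounds were pinned into cell-free culture medium (DMEM with 10% FBS) and fluorescence was read directly at Ex/Em 405/460 nm. Signals were expressed as fluorescence equivalents of triamterene, with DMSO vehicle as control.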

[3] = qHTS assay to test for compound auto fluorescence at 535 nm (green) in HEK293 cell free culture (AID 720682)
How it was run: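 Read-out: 485/535 nm fluorescence intensity, calibrated against fluorescein. Medium only (DMEM + 10% FBS, no cells); test compound or DMSO vehicle added by pintool before plate reading.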

[4] = qHTS assay to test for compound auto fluorescence at 590 nm (red) in HEK293 cell free culture (AID 720683)
How it was run: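 Tox21 10K library compounds were pinned into cell-free DMEM with 10% FBS and fluorescence was read at excitation 540 nm. Activity is expressed as Rose Bengal sodium equivalency.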

[5] = qHTS assay to test for compound auto fluorescence at 590 nm (red) in HepG2 cell free culture (AID 720684)
How it was run: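 Measured in medium alone (MEM containing 10% FBS) following pintool addition of compound; emission at 590 nm with 540 nm excitation, referenced to Rose Bengal sodium.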

[6] = qHTS assay to test for compound auto fluorescence at 460 nm (blue) in HepG2 cell free culture (AID 720685)
How it was run: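 Compound (23 nL) or DMSO pinned into cell-free MEM with 10% FBS; blue fluorescence read at 405/460 nm excitation/emission, expressed as auto-fluorescence equivalency to triamterene.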

[7] = qHTS assay to test for compound auto fluorescence at 535 nm (green) in HepG2 cell free culture (AID 720686)
[8] = qHTS assay to test for compound auto fluorescence at 460 nm (blue) in HepG2 cells (AID 720687)
How it was run: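 Cells (2,000/well in MEM with 10% FBS) attached overnight at 37 C, then were exposed to compound or DMSO for 1 hr at 37 C, 5% CO2. Fluorescence read at Ex/Em 405/460 nm, expressed as triamterene-equivalent signal.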

[9] = target: Glucocorticoid receptor (Homo sapiens) (UniProt P04150); experiment: qHTS assay to identify small molecule agonists of the glucocorticoid receptor (GR) signaling pathway (AID 720691; active means well fitted activation curve with a large enough effect in the signal ratio in the repeat runs, not every such curve was filed as active; the % refers to the signal ratio); conditions: GR-bla HeLa, beta-lactamase reporter ratio, 18 h; activation: at 62.4 µM (top of the series) unless noted
How it was run: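 Agonist mode in a HeLa line carrying a GRE-controlled beta-lactamase reporter. Compounds act for 18 h at 37 C before a 2 h room-temperature FRET substrate step and fluorescence reading.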

[10] = target: Glucocorticoid receptor (Homo sapiens) (UniProt P04150); experiment: qHTS assay to identify small molecule antagonists of the glucocorticoid receptor (GR) signaling pathway (AID 720692; active means well fitted inhibition curve with a large enough effect in the signal ratio in the repeat runs, not every such curve was filed as active; the % refers to the signal ratio; further: potency means the concentration at half of the fitted maximal effect)
How it was run: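 Cells plated, rested 4 h at 37 C/5% CO2; compounds in DMSO pin-transferred; dexamethasone added to 5 nM final; 18 h at 37 C; B/G FRET substrate added, 2 h room temperature; fluorescence measured.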

Sequence of Glucocorticoid receptor (Homo sapiens) (P04150 whole entry, looked up): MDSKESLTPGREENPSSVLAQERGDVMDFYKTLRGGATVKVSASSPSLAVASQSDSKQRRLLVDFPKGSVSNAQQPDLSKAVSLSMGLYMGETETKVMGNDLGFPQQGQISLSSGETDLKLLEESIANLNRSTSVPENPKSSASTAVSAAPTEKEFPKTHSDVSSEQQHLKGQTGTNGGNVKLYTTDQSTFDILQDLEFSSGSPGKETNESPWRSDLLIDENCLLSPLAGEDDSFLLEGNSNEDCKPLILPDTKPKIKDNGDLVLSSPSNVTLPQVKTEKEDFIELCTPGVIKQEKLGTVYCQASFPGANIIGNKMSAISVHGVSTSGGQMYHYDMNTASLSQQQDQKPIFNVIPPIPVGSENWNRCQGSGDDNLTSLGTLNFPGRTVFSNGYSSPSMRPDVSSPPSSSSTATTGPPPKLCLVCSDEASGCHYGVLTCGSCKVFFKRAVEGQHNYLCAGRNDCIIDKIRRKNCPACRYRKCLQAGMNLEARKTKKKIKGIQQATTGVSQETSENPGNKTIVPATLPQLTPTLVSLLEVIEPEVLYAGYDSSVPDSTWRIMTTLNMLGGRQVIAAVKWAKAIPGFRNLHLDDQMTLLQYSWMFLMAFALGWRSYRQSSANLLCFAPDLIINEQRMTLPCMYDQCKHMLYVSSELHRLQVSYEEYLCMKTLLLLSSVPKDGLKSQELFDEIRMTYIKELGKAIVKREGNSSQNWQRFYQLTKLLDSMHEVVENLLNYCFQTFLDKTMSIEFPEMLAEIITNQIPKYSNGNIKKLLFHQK

| Structure (SMILES) | outcome [1] | Potency [2] | outcome [3] | outcome [4] | outcome [5] | Potency [6] | outcome [7] | outcome [8] | Potency [9] | Potency [10] |
| --- | --- | --- | --- | --- | --- | --- | --- | --- | --- | --- |
| O=C(c1ccc(O)cc1)c1ccc(O)cc1O | inactive | inactive | inactive | inactive | inactive | inactive | inactive | inactive | inactive | – |
| C/C=C(C)/C=C/C=C(C)C | inactive | inactive | inactive | inactive | inactive | inactive | inactive | inactive | – | – |
| CN(CCOc1ccc(CC2SC(=O)NC2=O)cc1)c1ccccn1 (centres undefined) | inactive | inactive | inactive | inactive | inactive | inactive | inactive | inactive | – | – |
| OC[C@@H](O)[C@@H](O)[C@H](O)[C@@H](O)CO | inactive | inactive | inactive | inactive | inactive | inactive | inactive | inactive | – | – |
| NCCc1ccc(O)c(O)c1 | inactive | inactive | inactive | inactive | inactive | inactive | inactive | inactive | – | – |
| CCCCC(CC)COC(=O)/C=C\C(=O)OCC(CC)CCCC (centres undefined) | inactive | inactive | inactive | inactive | inactive | inactive | inactive | inactive | inactive | – |
| Cc1cc(O)c2c(c1)C(=O)c1cc(O)cc(O)c1C2=O | inactive | inactive | inactive | inactive | inactive | inactive | inactive | inactive | inactive | – |
| c1ccc2ccccc2c1 | inactive | inactive | inactive | inactive | inactive | inactive | inactive | inactive | – | – |
| O=c1c(-c2ccc(O)cc2)coc2cc(O)ccc12 | inactive | inactive | inactive | inactive | inactive | inactive | inactive | inactive | inactive | – |
| C=CC(=O)OCCCCCCCC(C)C | inactive | inactive | inactive | inactive | inactive | inactive | inactive | inactive | – | – |
| CC1CC(OC(=O)c2ccccc2O)CC(C)(C)C1 (centres undefined) | inactive | inactive | inactive | inactive | inactive | inactive | inactive | inactive | inactive | inactive |
| ClC1=C(Cl)C(Cl)(Cl)C(Cl)=C1Cl | inactive | inactive | inactive | inactive | inactive | inactive | inactive | inactive | inactive | 13.8 µM (active) |
| C=C(C)C(=O)OCCCCCCCCCCCC | inactive | inactive | inactive | inactive | inactive | inactive | inactive | inactive | inactive | inactive |
| O=C1N=C(O)CN1/N=C/c1ccc(-c2ccc([N+](=O)[O-])cc2)o1 | inactive | inactive | inactive | inactive | inactive | inactive | inactive | inactive | inactive | inactive |
| CCOC(=O)/C=C\C(=O)OCC | inactive | inactive | inactive | inactive | inactive | inactive | inactive | inactive | inactive | inactive |
| O=C1O[C@H](CO)[C@@H](O)[C@H](O)[C@H]1O | inactive | inactive | inactive | inactive | inactive | inactive | inactive | inactive | inactive | inactive |
| Cn1c([N+](=O)[O-])cnc1COC(N)=O | inactive | inactive | inactive | inactive | inactive | inactive | inactive | inactive | inactive | inactive |
| Clc1cc(Cl)c(Cl)cc1Cl | inactive | inactive | inactive | inactive | inactive | inactive | inactive | inactive | inactive | inactive |
| CCCCC(CC)COC(=O)CCCCCCCC(=O)OCC(CC)CCCC (centres undefined) | inactive | inactive | inactive | inactive | inactive | inactive | inactive | inactive | inactive | inactive |
| C=C(C)C(=O)OCC(CC)(COC(=O)C(=C)C)COC(=O)C(=C)C | inactive | inactive | inactive | inactive | inactive | inactive | inactive | inactive | inactive | inactive |
| Cc1cc(Cc2ccc(N)c(C)c2)ccc1N | inactive | inactive | inactive | inactive | inactive | inactive | inactive | inactive | inactive | inactive |
| Cc1cc(O)cc(C)c1Cl | inactive | inactive | inactive | inactive | inactive | inactive | inactive | inactive | inactive | inactive |
| O=Nc1ccc(O)cc1 | inactive | inactive | inactive | inactive | inactive | inactive | inactive | inactive | inactive | inactive |
| COCC(C)O (centres undefined) | inactive | inactive | inactive | inactive | inactive | inactive | inactive | inactive | inactive | inactive |
| O=C1CCCCC1 | inactive | inactive | inactive | inactive | inactive | inactive | inactive | inactive | inactive | inactive |
| Cc1ccc(C)c(C)c1 | inactive | inactive | inactive | inactive | inactive | inactive | inactive | inactive | inactive | inactive |
